The values below come from PubChem BioAssay.

For experiment [1], the system named is Human papillomavirus type 1a protein E7 (residues 44-93). The experiment is described as follows: HPV1a E7 fragment binders on microarrays, primary screen, biochemical, small-molecule microarray, residues 44-93, 635 nm fluorescence (AID 1108).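 Note: E7 fragment applied at 1 µg/mL in TBST for 1 h at 4 C; score combines spot fluorescence with its signal to noise ratio.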 To be noted: small-molecule microarray binding, fluorescence 635 nm; higher = more signal.
A short description of experiment [2]: modulators of HCV replicon luciferase signal, primary screen, HCV replication inhibitor project, Huh7 cells, luciferase reporter (AID 1109).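 Note: huh7 hepatoma cells harbouring a luciferase neomycin HCV replicon reporter; luciferase luminescence as measure of HCV replicon replication; test concentration not given here.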 To be noted: 48 h, higher = more signal.
Experiment [3] addresses Left-right determination factor 2 (Homo sapiens) (UniProt O00292). The experiment is described as follows: LEFTY2 binders on small-molecule microarrays, primary screen, biochemical, small-molecule microarray, 635 nm fluorescence scan (AID 1110). To be noted: LEFTY2 binding, higher = more signal.
Experiment [4] addresses Calmodulin-1 (Homo sapiens) (UniProt P0DP23). Put plainly: CALM1 binders on microarrays, EGTA buffer, profiling panel, biochemical, small-molecule microarray, Cy5-labelled CALM1 (AID 1111).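 Note: labelled calmodulin applied in Tris saline Tween buffer holding calcium plus EGTA and DTT.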 To be noted: Cy5-CALM1 binding fluorescence, higher = more signal.
Experiment [5] has the same target. The experiment is described as follows: calcium-bound CALM1 binders on microarrays, profiling panel, artefact control for SMM control-protein annotation, biochemical, small-molecule microarray, Cy5-labelled CALM1, plus calcium (AID 1112).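 Note: score merges spot fluorescence with signal to noise from triplicate slides.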 To be noted: Cy5-CALM1 binding fluorescence, higher = more signal.
Experiment [6] is described as follows: small-molecule microarray binders of probe aWnt5a, primary screen, biochemical, biotinylated probe, 635/667 nm fluorescence (AID 1113).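 Note: score merges 667 nm fluorescence intensity with signal-to-noise per printed feature.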 To be noted: higher = more signal.
Experiment [7] can be described thus: small-molecule microarray binders of probe aShh, primary screen, biochemical, biotinylated probe, 635/667 nm fluorescence (AID 1114).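 Note: probe is biotin-labelled aShh protein from a stem cell growth factor screen; measures binding of labelled protein to compounds printed on the slide; score merges feature fluorescence at 667 nm with signal-to-noise.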 To be noted: higher = more signal.
Experiment [8] is described as follows: small-molecule microarray binders of probe aNog, primary screen, biochemical, biotinylated probe, 635/667 nm fluorescence (AID 1115).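 Note: probe is biotinylated aNog protein used at 0.15 µg/mL for 1 h at 4 C; z-score combines 667 nm fluorescence of each spot with its signal to noise.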 To be noted: higher = more signal.
The target in experiment [9] is Torsin-1A-interacting protein 1 (Homo sapiens) (UniProt Q5JTV8). The experiment is described as follows: LAP1 binders from COS7 cell lysate, primary screen, small-molecule microarray, 635/667 nm fluorescence (AID 1116). To be noted: COS7-hLAP1 lysate binding, 635 nm fluorescence, higher = more signal.
Experiment [10] addresses Alpha-bungarotoxin (Bungarus multicinctus) (UniProt P60615). Put plainly: alpha-bungarotoxin binders on microarray, profiling panel, artefact control for SMM control protein annotation, biochemical, small-molecule microarray, Alexa647 label, 635/667 nm fluorescence (AID 1117). To be noted: alpha-BTX-A647 binding fluorescence, higher = more signal.

Sequence of Left-right determination factor 2 (Homo sapiens) (O00292 whole entry, looked up): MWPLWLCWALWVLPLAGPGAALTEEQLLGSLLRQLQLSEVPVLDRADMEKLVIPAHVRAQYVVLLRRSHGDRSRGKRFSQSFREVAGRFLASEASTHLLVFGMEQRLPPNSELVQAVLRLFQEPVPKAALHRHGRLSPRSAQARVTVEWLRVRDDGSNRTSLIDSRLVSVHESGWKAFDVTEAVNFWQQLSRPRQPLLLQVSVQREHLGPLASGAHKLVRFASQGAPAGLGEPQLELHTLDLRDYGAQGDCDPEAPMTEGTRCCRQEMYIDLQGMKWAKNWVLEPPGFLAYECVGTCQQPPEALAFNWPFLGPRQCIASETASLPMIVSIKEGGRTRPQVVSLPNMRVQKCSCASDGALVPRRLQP
Sequence of Alpha-bungarotoxin (Bungarus multicinctus) (P60615 whole entry, looked up): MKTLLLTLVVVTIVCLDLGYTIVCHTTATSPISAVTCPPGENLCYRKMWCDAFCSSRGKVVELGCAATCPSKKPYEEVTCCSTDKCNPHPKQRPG
Sequence of Torsin-1A-interacting protein 1 (Homo sapiens) (Q5JTV8 whole entry, looked up): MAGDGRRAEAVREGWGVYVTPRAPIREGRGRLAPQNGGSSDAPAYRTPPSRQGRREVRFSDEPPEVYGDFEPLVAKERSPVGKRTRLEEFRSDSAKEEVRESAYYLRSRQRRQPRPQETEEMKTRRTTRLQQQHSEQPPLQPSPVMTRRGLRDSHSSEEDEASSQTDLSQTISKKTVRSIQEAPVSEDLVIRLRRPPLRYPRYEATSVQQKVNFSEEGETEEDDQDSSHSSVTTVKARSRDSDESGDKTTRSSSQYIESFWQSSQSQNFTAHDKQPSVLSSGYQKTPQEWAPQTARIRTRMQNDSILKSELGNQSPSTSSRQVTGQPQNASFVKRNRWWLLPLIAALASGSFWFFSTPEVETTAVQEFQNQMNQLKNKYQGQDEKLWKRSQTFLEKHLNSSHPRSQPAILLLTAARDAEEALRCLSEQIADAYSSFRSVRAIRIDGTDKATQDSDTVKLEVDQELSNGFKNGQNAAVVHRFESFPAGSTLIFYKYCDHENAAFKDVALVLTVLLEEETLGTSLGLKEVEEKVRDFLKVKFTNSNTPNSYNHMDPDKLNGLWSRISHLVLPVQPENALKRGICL

As for `CN(C)CCCNC(=O)[C@@H]1c2ccccc2C(=O)N(Cc2ccccc2)[C@H]1c1ccc(CO)cc1`, the composite z-score is -0.176 in [1]; 0.186 in [3]; -0.177 in [4]; -0.981 in experiment [5]; -0.0527 in experiment [6]; -0.281 in [7]. Also, the composite z-score in experiment [8] is 0.366; in [9] it was -0.668; in [10] it was -0.261. In experiment [2], this molecule came in with a z-score of -1.24.
On to `CO[C@@H]1COC(=O)CCC[C@@H](C)[C@H](OC)COC(=O)[C@H](Cc2ccccc2)NC(=O)CC=C[C@H]1C`, for which the composite z-score is -1.68 in [1]; 0.714 in experiment [3]; -1.16 in [4]; -1.81 in experiment [5]; -0.197 in experiment [6]; 0.194 in [7]. The composite z-score in experiment [8] is 0.0596; in experiment [9], -0.405; in experiment [10] it was -0.0864. The molecule further showed a z-score in [2] of -1.48.
For `Cc1cc2c(nc1C)CCCN2CC(O)CN1CCN(C)CC1` (stereo not given), the composite z-score in experiment [1] was 0.329; in experiment [3] it was 0.625; in experiment [4], -0.441; in experiment [5], -0.482; in [6], 0.212; in experiment [7], 0.116. Moreover, the composite z-score in experiment [8] was -0.23; in experiment [9] it was 0.395; in experiment [10] it was 0.908. This molecule came in with a z-score in experiment [2] of -0.162.
In the case of `CO[C@@H]1COC(=O)CC=C[C@@H](C)[C@H](OC)COC(=O)[C@H](COCc2ccccc2)NC(=O)CC=C[C@H]1C`, the composite z-score in experiment [1] is -2.18; in experiment [3], 0.62; in [4], -1.07; in [5], -2.36; in experiment [6] it was -0.232; in [7], -0.302. Moreover, the values for the composite z-score in [8], in experiment [9] and in experiment [10] were -0.625, 0.0597 and -0.486, respectively. This molecule also had a z-score in experiment [2] of -1.36.
Consider `CC[C@@H](c1ccccc1)n1c(=O)n2n(c1=O)[C@H]1[C@H](O)[C@@H]3O[C@@H]3C(=NOCC(C)C)[C@H]1CC2`, for which the composite z-score in experiment [1] is 0.284; in experiment [3], 0.143; in experiment [4], -0.0128; in [5], -0.178; in experiment [6] it was -0.12; in experiment [7] it was -0.14. The results for the composite z-score in [8], in experiment [9] and in [10] were -0.407, 0.107 and -0.088, respectively. The molecule further registered a z-score in [2] of -2.11.
As for `CC(C)(C)OC(=O)CC[C@]1(C(=O)NCc2ccccc2)N=C(c2ccc(OCCCO)cc2)O[C@H]1c1ccccc1`, the composite z-score in [1] was 1.02; in [3] it was -0.598; in experiment [4], 1.91; in experiment [5], 0.683; in experiment [6], 0.257; in experiment [7], 0.147. The composite z-score in [8] was -0.198; in experiment [9], 1.6; in experiment [10] it was 1.53. This molecule showed a z-score in [2] of -2.44.
Take `CC(C)=CCCC(C)=CCON=C1C[C@@H](O)[C@@H](O)[C@@H]2[C@@H]3C(=O)N(C[C@@H]4CCCO4)C(=O)[C@@H]3CC[C@@H]12`: the composite z-score was 1.38 in experiment [1]; 0.763 in [3]; -0.599 in experiment [4]; -1.4 in experiment [5]; -0.104 in [6]; -0.243 in experiment [7]. Moreover, the composite z-score in experiment [8] was -0.319; in experiment [9], 0.101; in [10] it was 0.488. In experiment [2], this molecule had a z-score of 0.398.
For `CCCC[C@@H](O)C1=C(C)C[C@H]2C(=O)N(Cc3ccccc3)C(=O)[C@H]2[C@H]1CO`, the composite z-score was -0.101 in experiment [1]; 0.521 in [3]; -0.349 in [4]; -0.611 in experiment [5]; -0.0478 in [6]; -0.0553 in experiment [7]. In addition, the figures for the composite z-score in experiment [8], in experiment [9] and in experiment [10] were -0.158, 0.503 and -0.227, respectively. For the same molecule, the z-score in experiment [2] stood at 0.156.
In the case of `O=C1C2C=CC(C(O)c3ccc([N+](=O)[O-])cc3)N(Nc3ccc([N+](=O)[O-])cc3)C2C(=O)N1c1ccccc1` (stereo not given), the composite z-score was found to be 1.47 in experiment [1]; 0.179 in experiment [3]; 2.01 in [4]; 0.757 in experiment [5]; 0.152 in [6]; 0.0796 in experiment [7]. Moreover, the composite z-score in [8] was 0.0473; in experiment [9], 1.3; in experiment [10], 2.8. The z-score in experiment [2] was -0.74.
For the molecule `CC(C)[C@@H](OCc1ccccc1)[C@H](C)C=NOC[C@@H](C)[C@H](OCc1ccccc1)C(C)C`, the composite z-score was 0.255 in [1]; 0.885 in experiment [3]; 0.148 in experiment [4]; -0.546 in [5]; -0.101 in experiment [6]; -0.0685 in [7]. For the same molecule, the composite z-score in experiment [8] was -0.132; in [9], 0.0528; in experiment [10], 0.312. Further, in experiment [2], the z-score is -0.534.
Regarding `C=C(/C(=C/C[C@H](OC(C)=O)c1ccc(OCCO)cc1)c1cnc2ccccc2c1)C(C)C`, the composite z-score is 1.41 in experiment [1]; 1.06 in [3]; 0.295 in experiment [4]; -0.184 in experiment [5]; 0.117 in experiment [6]; -0.0917 in [7]. For the same molecule, the composite z-score in [8] was -0.243; in experiment [9], 0.782; in experiment [10] it was 0.911. In experiment [2], this molecule registered a z-score of -1.38.
For `COc1cccc([C@@H]2Oc3ccc(Br)cc3C(=O)[C@H]2O)c1`, the composite z-score in experiment [1] was 0.0288; in [3] it was 0.171; in experiment [4], 0.042; in experiment [5], -0.246; in experiment [6] it was -0.124; in experiment [7], -0.243. Also, the composite z-score in [8] was -0.257; in experiment [9], 0.43; in experiment [10] it was 0.599. In [2], this molecule gave a z-score of 3.55.
